# Screening results: PubChem, several laboratories
# Arbovirus anti – arbovirus infection inhibition | arbovirus infection cell-based antiviral screen | inhibition, % at 10 µM | hit rate 0.37% among 200,000 | AID 1251; in the data active = inhibition above about 30%
# WT yeast gro inh – growth inhibition of WT yeast, mitochondrial fusion screen. AID 1362. inhibition, % at 10 µM. mitochondrial fusion phenotypic screen, WT strain. hit rate 2.1% among 190,000; in the data active = inhibition above about 58%; tested in S. cerevisiae
# CHOP inh – blocks CHOP induction under ER stress. CHO-K1 CHOP-promoter luciferase, tunicamycin-induced, 15-18 h. inhibition, % at 10 µM. hit rate 3.8% among 220,000;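 active = compounds that reduced the stress-induced luciferase reporter signal by more than about 70% of percent inhibition, limit read from the data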
# L major viab – Leishmania major promastigote growth inhibition. Leishmania major promastigotes, resazurin fluorescence viability. inhibition, % at 10 µM. hit rate 9% among 200,000. AID 1063; in the data active = inhibition above about 50%;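 note: promastigotes grown with compound for 44 hours at 28 °C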
# A number is an active result; - = inactive; . = no result given. A selection: hits, their analogues and other compounds. The true share with any hit is near 12%.
SMILES,Arbovirus anti,WT yeast gro inh,CHOP inh,L major viab
CCc1cc[n+](-c2nc3ccccc3nc2[N-]S(=O)(=O)c2ccc(Br)s2)cc1,-,-,-,-
CN1CCN(C2=Cc3ccccc3Sc3cc(F)ccc32)CC1,-,94,-,100
Cn1cc(-c2ccccc2C(N)=O)c(=O)c2cc(Cl)ccc21,-,-,-,73
COc1ccc(/C=C/C(=O)Nc2cc(C(F)(F)F)ccc2Cl)cc1OC,32,-,-,-
Cc1ncc(CN2CCC(CO)(CCc3ccccc3)CC2)s1,-,-,-,84
Cc1cc(C)cc(NC(=O)OCCN2CCN(Cc3ccccc3)CCC2=O)c1,-,-,-,-
N#Cc1ccc(CSc2nnc(-c3ccncc3)n2CCc2ccccc2)cc1,-,-,-,90
Cc1cc(Cl)ccc1NC(=S)NCCCO,-,-,-,-
O=C(COc1ncnc2ccccc12)c1ccc(Cl)cc1,-,-,-,-
COc1cccc2c1C(=O)C=C(C)C2=O,-,-,-,99.3
O=C(CNc1ccc(F)cc1)N/N=C1\CCCc2ccccc21,-,-,70.5,-
COc1ccc(-c2cc3nc(C)c(CCC(=O)NCc4ccc(F)cc4)c(C)n3n2)c(OC)c1,-,-,-,93
Cc1ccc(Cl)cc1NC(=S)NCCCSC1CCCCC1,-,86.2,-,-
Cc1ccc(C(=O)CSc2nnc(CNc3ccc(C)cc3C)n2Cc2ccco2)cc1,-,-,-,60
CC/C(=N/NC(=O)CNc1ccc(Cl)cc1C)c1ccccc1,-,-,70.3,-
Cc1cc(C)n2nc(C(=O)Nc3nccs3)nc2n1,-,-,-,-
COCCn1c(-c2ccc(Br)cc2)nc2oc3cc(OC)ccc3c(=O)c2c1=O,.,.,-,.
Cc1nc(Sc2ccc(Br)cc2)c(C#N)c(C)c1[N+](=O)[O-],.,.,-,.
O=C(c1ccc(-c2ccccc2)cc1)c1ccc([N+](=O)[O-])cc1,.,.,-,.
O=C1C2C3C=CC(C4CC34)C2C(=O)N1/N=C/c1ccc(-c2ccc(Cl)cc2[N+](=O)[O-])o1 (stereo not given),-,-,-,59
S=C(Nc1ccccc1)Nc1nc2ccccc2n1CCOc1ccccc1,-,-,-,51
CC(C)(NO)/C(=N\O)c1ccccc1,-,-,71.6,-
O=C(/C=C/Nc1ccccc1Br)c1ccccn1,-,-,87.5,-
Cc1ccc(Cn2c(=O)c3ccccc3n3nc(C)cc23)cc1,-,-,-,-
COc1ccc(C2NC(c3ccc(OC)cc3)C([N+](=O)[O-])C(C)(C)C2[N+](=O)[O-])cc1 (stereo not given),-,-,-,-
SMILES,Arbovirus anti,WT yeast gro inh,CHOP inh,L major viab
CC(C)(C)c1ccc(/C=C/C(=O)Nc2ccncc2)cc1,-,-,-,88
COc1ccc(NC(=O)Cn2nnc(-c3ccccc3NS(=O)(=O)c3ccccc3)n2)cc1,-,-,-,-
Cc1ccc2nc(NC(=O)CSc3nc4ccccc4o3)sc2c1,-,-,-,-
COc1cccc(CC2CC(=O)N(CCc3ccc4c(c3)OCO4)C2=O)c1 (stereo not given),-,-,-,-
CCc1ccc(NC(=S)Nc2cccc3cnccc23)cc1,-,61,-,-
Cc1cc(OCCOCCN(C)C)ccc1Cl,-,-,-,89
CCCc1cnc(N2CCN(C(=O)c3c(-c4ccccc4)noc3C)CC2)nc1,.,.,-,.
O=S(=O)([N-]c1nc2ccccc2nc1-n1cc[n+](Cc2ccccc2)c1)c1ccc(Br)cc1,.,.,-,.
COc1ccc(C2c3ccc4ccccc4c3Oc3ncn(CCN4CCOCC4)c(=N)c32)cc1 (stereo not given),-,-,-,100
CNC(=S)N1N=C(c2ccc(Br)cc2)CC1c1ccc(OC)cc1 (stereo not given),-,-,-,99.2
Cc1nc2cc(-c3ccccc3)nn2c(C)c1CCC(=O)NCc1ccco1,-,-,-,-
O=c1[nH]c(N/N=C/c2ccccc2)nc2ccccc12,-,-,-,58
OC(COC(c1ccc(Cl)cc1)c1ccc(Cl)cc1)CN1CCc2ccccc2C1 (stereo not given),-,-,90,-
COc1ccc(NC(=O)c2ccc(=O)[nH]c2)cc1S(=O)(=O)N1CCCCC1,-,-,-,56.4
CC1CC(C)CN(c2ncnc3c2cnn3-c2ccc(Cl)cc2)C1 (stereo not given),-,62,-,-
CC(C)(C)c1ccc(CN(Cc2ccccc2)C(c2ccccn2)c2nnnn2C(C)(C)C)cc1 (stereo not given),-,-,-,77
COc1cccc2[nH]c3c(N4CC(C)CC(C)C4)ncnc3c12 (stereo not given),-,-,-,100
COc1cc(/C=C2\SC(=O)N(c3ccccc3Cl)C2=O)cc([N+](=O)[O-])c1O,-,83.4,-,-
C/C(=N/NC(=O)c1cc2ccccc2cc1O)C1C(=O)c2ccccc2C1=O,-,-,-,81
COc1ccccc1-c1cc(-c2cc(Cl)ccc2O)n[nH]1,-,-,-,-
CNc1ccc(Br)cc(C(=O)/C=C/c2ccc(OC)cc2)c1=O,-,-,-,-
CCn1nc(C(=O)OCC(=O)c2ccc(F)cc2)c2ccccc2c1=O,-,-,-,-
C/C(=N\Nc1cc(Cl)nc(C)n1)c1ccc(C)cc1,.,.,.,-
CCc1ccccc1N1C(=O)[C@@H]2Cc3ccccc3CN2C1=O,.,.,-,.
Cc1ccc(S(=O)(=O)N2CCOCC2)cc1NC(=O)CSc1nccn1C,-,-,-,-
SMILES,Arbovirus anti,WT yeast gro inh,CHOP inh,L major viab
CC1(C)CC(CCNC(=O)CCl)(c2ccccc2)CCO1 (stereo not given),.,.,-,.
CCc1ccc(NC(=O)CSc2nnc(-c3ccccn3)n2C)cc1,-,-,-,-
CCOC(=O)c1cc(-c2ccc(C)cc2)n(CCC(=O)N2CCN(c3ccccn3)CC2)c1C,-,-,-,89.5
CCn1cc(C(=O)NCCc2ccccc2)c(=O)c2cc(S(=O)(=O)N3CCCC3)ccc21,-,-,-,-
CC(C)OP(=O)(OC(C)C)C(Nc1ccccc1)c1cccc2c1OCO2 (stereo not given),-,-,-,-
CCN1C(=O)/C(=C/c2nc3ccccc3c(=O)n2-c2ccccc2)c2ccccc21,-,-,-,71
COc1ccc(Cl)cc1NC(=O)c1cc(-c2ccccc2O)n[nH]1,70,-,-,-
Cc1cccc(CN2CCN(CC(=O)NCCCN3CCN(c4ccc(F)cc4)CC3)C2=O)c1,-,-,-,95
O=C(CN1CCN(Cc2ccc(Cl)cc2)CC1)N/N=C/c1ccccc1F,.,.,-,.
O=C(N/N=C/c1cn(-c2ccccc2)nc1-c1cc2ccccc2o1)c1ccncc1,-,-,-,-
O=C(O)c1ccc(N/N=C/c2ccc(C(F)(F)F)cc2)cc1,-,-,-,-
Cc1ccc(Cl)cc1N1CCN(C(c2cccnc2)c2nnnn2C2CCCCC2)CC1 (stereo not given),-,-,-,99.1
CN(C)c1ccc(/C=C2\C(=O)Nc3ccccc32)cc1,.,.,-,.
CN(CC(=O)Nc1ccncc1)S(=O)(=O)c1ccc(Cl)cc1,-,-,-,-
